Reference: PubChem BioAssay
Measured potencies and affinities stand elsewhere. The source made the active and inactive calls. Cut-off not given; nearly all actives show IC50 up to about 0.91 µM.

biological target: Calcium-dependent protein kinase 4 (Plasmodium falciparum (isolate 3D7)) (UniProt Q8IBS5); test: PfCDPK4 kinase inhibitors, biochemical, TCAMS library (AID 1159588); conditions: recombinant PfCDPK4, Kinase-Glo ATP depletion luminescence
Sequence (Q8IBS5 whole entry, looked up): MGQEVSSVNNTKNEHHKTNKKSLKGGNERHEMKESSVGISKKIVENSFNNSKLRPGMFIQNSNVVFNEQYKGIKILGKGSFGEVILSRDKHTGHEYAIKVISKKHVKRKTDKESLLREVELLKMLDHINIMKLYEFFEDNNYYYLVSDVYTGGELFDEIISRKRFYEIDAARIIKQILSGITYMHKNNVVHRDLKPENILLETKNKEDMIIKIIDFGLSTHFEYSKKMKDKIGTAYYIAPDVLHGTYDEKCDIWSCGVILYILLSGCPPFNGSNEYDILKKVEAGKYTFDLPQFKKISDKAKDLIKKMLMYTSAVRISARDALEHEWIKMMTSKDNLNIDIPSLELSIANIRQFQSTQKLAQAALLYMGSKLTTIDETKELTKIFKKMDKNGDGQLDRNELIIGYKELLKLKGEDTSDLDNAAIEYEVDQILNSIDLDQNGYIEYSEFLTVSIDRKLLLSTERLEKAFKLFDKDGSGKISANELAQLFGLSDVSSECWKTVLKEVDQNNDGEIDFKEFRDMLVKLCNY

outcome, inactive:
CC(C)c1ccc(C(NC(=O)C2CCCCC2)c2ccc3cccnc3c2O)cc1 (centres undefined), O=C(/C=C/c1ccc(Cl)c(Cl)c1)NCCCCCCN1CCN(C(=O)Nc2ccc(OC(F)F)cc2)CC1, COc1cc2ncnc(Nc3ccc(Br)c(Cl)c3)c2cc1OC, COc1cccc(C=CC(=O)N(CCN)Cc2ccccc2)c1, c1cc(COc2ccc(C3=NCCN3)cc2)nc(COc2ccc(C3=NCCN3)cc2)c1, O=C(Nc1cc(C(F)(F)F)cc(C(F)(F)F)c1)Nc1ccc(Cl)c(Cl)c1, Cc1cccc2[nH]c(-c3cccc(-c4cccc(NC(=O)Cc5cnc[nH]5)c4)c3)nc12, Cc1cc(N2CCCC2)nc(Nc2ccc(NC(=O)C3CCCC3)cc2)n1, CCNC(=O)c1ccc2c(c1)c(C)c(C)n2Cc1ccc(F)cc1, O=C(c1cc(-c2ccccc2O)on1)N1CCN(C(c2ccccc2)c2ccccc2)CC1, CCOC(=O)NCC(=O)Nc1cccc(-c2cccc(-c3nc4ccc(C(F)(F)F)cc4[nH]3)c2)c1, CN1CCCC(CN2CCN(Cc3ccc(-c4ccc(-c5nc6ccccc6[nH]5)s4)cc3)CC2)C1 (centres undefined), Cc1cccc2[nH]c(-c3ccc(-c4cccc(CN5CCC(C(N)=O)CC5)c4)cc3)nc12, Cc1c(F)cc(C(=O)NC2CC2)cc1-c1ccc2c(cnn2S(=O)(=O)c2cccs2)c1, CC(C)Nc1cc(C(=O)N[C@@H](Cc2ccccc2)[C@H](O)CNC2CCOCC2)c(F)c(N2CCCCS2(=O)=O)c1, Cc1cnc(NCC2CCCCC2)nc1NCC(=O)Nc1ccccc1, FC(F)(F)c1cccc(NC(=S)NN=Cc2ccccn2)c1, OC1(c2ccc(Br)cc2)CCN(C2CCN(Cc3ccccc3)CC2)CC1, CCOc1ccc2nc(C)cc(NN=Cc3ccncc3)c2c1, COc1ccc2nccc([C@@H](O)CN3CCC(NCc4cc5ccccc5o4)CC3)c2c1, COc1ccc(C(=O)Nc2ccc3oc(-c4ccc(C(F)(F)F)cc4)cc3c2)cc1CCCN(C)C, CCc1cn(C)c2c(N3CCCC3=O)cc(C(=O)N[C@@H](Cc3ccccc3)[C@H](O)CNC(C)(C)c3cccc(OC)c3)cc12, O=C(Nc1cccc(-c2ccc(CN3CCCC3)cc2)c1)c1ccc(F)cc1, CCC(CC)OC(=O)C(C)c1cccc(C(=O)c2ccccc2)c1 (centres undefined), N#Cc1ccc2c(c1)CCN(CCC1CCC(NC(=O)/C=C/c3cnc4ccccc4c3)CC1)CC2 (centres undefined), CN1CCC(N2CCN(Cc3ccc(-c4cccc(-c5nc6ccc(F)cc6[nH]5)c4)cc3)CC2)CC1, CC(C)(C)c1ccc2nc(-c3ccc(C(=O)NCc4cccc(C(F)(F)F)c4)cc3)[nH]c2c1, CCN1CCN(c2cc(C)c3cc(NC(=O)c4cccc([N+](=O)[O-])c4)ccc3n2)CC1, N=C(N)c1cc(Cl)cc(NC(=O)Nc2cc(Cl)cc(C(=N)N)c2)c1, N#Cc1ccc2c(c1)CCN(CCC1CCC(NC(=O)Nc3ccncc3)CC1)C2 (centres undefined), CCc1ccc(NC(=O)C=NN=C(N)N)cc1, Cc1ccn2c(N(Cc3ccccc3)C(=O)c3ccc(Cl)c(Cl)c3)c(-c3ccccc3)nc2c1, O=C(c1cccc(COc2ccc3c(c2)CCN(C2CCCC2)CC3)c1)N1CCN(c2ccncc2)CC1, CCCCCCCN1CC[C@H](CC(=O)Nc2ccnc3ccc(OC)cc23)[C@@H](CC)C1, CCCCCCN1CCC(NCc2ccc(OCCN3CCCC3)cc2)CC1, COc1cccc2cc(C(=O)N[C@@H](CC(C)C)C(=O)N[C@H](/C=N/NC(=O)OC(C)(C)C)CC(C)C)oc12, OC(CNCc1cccc(Oc2ccc(Cl)cc2)c1)c1cccc(C(F)(F)F)c1 (centres undefined), COc1ccc(-c2ccc(NC(=O)c3cccc(C#N)c3)cc2)cc1CN1CCNCC1, COC(=O)CNC(c1ccccc1)c1cc(Br)ccc1NC(=O)c1ccccc1Br (centres undefined)
